Measured values taken from PubChem BioAssay (NCATS).
Inconclusive results are not listed. Activity calls are given as the source filed them. Calls follow the shape of the dose curve; as a rule, active = well fitted curve in the direction sought with a large enough effect; inconclusive = small, poorly fitted or top-dose-only effect, or another doubt; inactive = no such curve, though single readings can be large or run the other way.

experiment: qHTS for Inhibitors of the vitamin D receptor (VDR): Hit Validation using a Texas Red Assay (AID 602201); conditions: VDR coregulator binding, Texas Red fluorescence polarization, agonist-bound VDR ligand-binding domain; series mostly up to 57.1 µM; activity, negative = inhibition: at the top concentration
Outline: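 Fluorescence polarization with 1.5 uM VDR-LBD, LG19078 and 7 nM Texas Red (final). After 2 hours at ambient temperature, read at Ex 595 nm/Em 615 nm.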
% is scaled to controls: 0 for no effect and ±100 for the full control effect; potency is read from the fitted curve at half-maximal effect.

Potency, active:
O=C(CCS(=O)(=O)c1nc(-c2cccs2)cc(C(F)(F)F)n1)Nc1cc(Br)ccc1O 5.62 µM, COc1ccc(OC)c2c1C(=O)C(Cl)=C(Cl)C2=O 7.08 µM, COc1cccc(C(=O)Oc2ccccc2/C=C\C(=O)c2cc3ccccc3o2)c1 3.16 µM, CC(C)(C)c1nnc(NS(=O)(=O)c2ccc([N+](=O)[O-])cc2)s1 25.1 µM, COc1cc(/C=C2\C(=O)ON=C2c2ccc(Cl)cc2)ccc1O 3.55 µM, CC(NC(=O)c1sc2cc([N+](=O)[O-])ccc2c1Cl)C(C)(C)C (centres undefined) 3.55 µM, COc1ccc(OC)c(/C=C/C(=O)c2ccc(Cl)cc2)c1 28.2 µM, COc1ccccc1N1C(=O)C=C(Sc2nc(C)cc(C)n2)C1=O 14.1 µM, O=C(O)CSc1cc(NS(=O)(=O)c2cccc([N+](=O)[O-])c2)c2ccccc2c1O 2.82 µM, CCCOc1ccc(/C=C2/C(=O)ON=C2C)cc1OCC 15.8 µM, O=S(=O)(/N=C(\Sc1ccc(Cl)cc1)c1ccccc1)c1ccccc1 35.5 µM, Nc1cc(S(=O)(=O)Nc2ccccc2Cl)ccc1N1CCCCC1 5.62 µM, Cc1cc2nc3ccc(N(C)C)cc3nc2cc1N 3.55 µM, C#CCOc1c(Cl)cc(/C=C2/C(=O)ON=C2C)cc1OCC 15.8 µM, O=C(/C=C/c1cccc([N+](=O)[O-])c1)c1ccc2c(c1)OCCO2 14.1 µM, Cc1ccc(CSC2=NS(=O)(=O)c3ccccc32)cc1 7.94 µM, COc1cc(/C=C/C(=O)c2cccc([N+](=O)[O-])c2)cc(OC)c1OC 4.47 µM

activity, negative = inhibition, inactive:
Cc1cccc2c1N(CCCOc1ccccc1)C(=O)C2=O -7.87%, O=C1OC(NC(=O)c2ccccc2)C(n2cc(CO)nn2)=C1Cl (centres undefined) -8.44%, CCOc1cc(/C=C2/C(=O)ON=C2C)cc(Br)c1O 11.8%, O=C(/C=C/c1ccccc1Cl)c1cccnc1 -19.7%, Cc1cc(C(C2C(=O)CC(C)(C)CC2=O)C2C(=O)CC(C)(C)CC2=O)cc(C)c1OC(F)F -17.3%, O=C(Nc1nc(-c2ccccn2)cs1)c1cc(Cl)ccc1[N+](=O)[O-] -3.7%, O=C(O)/C=C/C(=O)c1ccc2c(c1)NC(=O)CO2 2.2%
